Assay in all cases: PBM; 200 nM protein, PBS
Details in all cases: dsDNA, one strand shown

Assay [1] has as its target T1, VENTX (Homo sapiens, UniProt O95231 78-163, R121Q).
T1 sequence: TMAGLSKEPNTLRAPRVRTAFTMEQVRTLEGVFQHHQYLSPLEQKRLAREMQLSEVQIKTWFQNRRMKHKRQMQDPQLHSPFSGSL

For assay [2], the target named is HOXB9 (Homo sapiens, UniProt P17482 171-250, T197M).
Assay [3] deals with T2, VENTX (Homo sapiens, UniProt O95231 78-163).
T2 sequence: T1 sequence with Q44R

Assay [4] concerns the target T3, VENTX (Homo sapiens, UniProt O95231 78-163, Y115F).
T3 sequence: T1 sequence with Y38F, Q44R

Assay [5] addresses HOXB9 (Homo sapiens, UniProt P17482 171-250).
Assay [6] has as its target ALX3 (Homo sapiens, UniProt O95076 139-225, N203Q).
Assay [7] concerns the target ALX3 (Homo sapiens, UniProt O95076 139-225).
Assay [8] addresses ALX3 (Homo sapiens, UniProt O95076 139-225, L168Q).
In assay [9] the target is HOXB9 (Homo sapiens, UniProt P17482 171-250, R186Q).
Sequence of HOXB9 (Homo sapiens, UniProt P17482 171-250, R186Q) (P17482 171-250 R186Q): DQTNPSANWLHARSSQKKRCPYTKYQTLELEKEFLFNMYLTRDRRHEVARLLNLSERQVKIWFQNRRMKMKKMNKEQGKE
Assay [10] concerns the target ALX3 (Homo sapiens, UniProt O95076 139-225, L168V).
For assay [11], the target named is ALX3 (Homo sapiens, UniProt O95076 139-225, N203S).
Sequence of ALX3 (Homo sapiens, UniProt O95076 139-225, N203S) (O95076 139-225 N203S): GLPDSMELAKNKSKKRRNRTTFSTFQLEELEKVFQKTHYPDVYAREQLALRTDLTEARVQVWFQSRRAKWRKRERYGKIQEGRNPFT
Assay [12] addresses HOXA7 (Homo sapiens, UniProt P31268 116-202).
Assay [13] concerns the target MSX2 (Homo sapiens, UniProt P35548 130-214, R199I).
In assay [14] the target is MSX2 (Homo sapiens, UniProt P35548 130-214).
Sequence of MSX2 (Homo sapiens, UniProt P35548 130-214) (P35548 130-214): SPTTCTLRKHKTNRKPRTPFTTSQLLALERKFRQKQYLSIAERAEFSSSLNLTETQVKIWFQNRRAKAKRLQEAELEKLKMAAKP
For assay [15], the target named is PROP1 (Homo sapiens, UniProt O75360 56-141).
Sequence of PROP1 (Homo sapiens, UniProt O75360 56-141) (O75360 56-141): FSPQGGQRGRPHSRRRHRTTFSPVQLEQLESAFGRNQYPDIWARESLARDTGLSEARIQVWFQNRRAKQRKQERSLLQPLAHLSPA
Assay [16] has as its target PROP1 (Homo sapiens, UniProt O75360 56-141, R99H).
The target in assay [17] is PROP1 (Homo sapiens, UniProt O75360 56-141, F88S).
Sequence of PROP1 (Homo sapiens, UniProt O75360 56-141, F88S) (O75360 56-141 F88S): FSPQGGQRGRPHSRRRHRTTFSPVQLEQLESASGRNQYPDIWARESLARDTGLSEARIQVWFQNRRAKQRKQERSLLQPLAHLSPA
Assay [18] addresses MSX2 (Homo sapiens, UniProt P35548 130-214, F161Y).
Assay [19] addresses HOXA7 (Homo sapiens, UniProt P31268 116-202, W177C).
The target of assay [20] is T4, SIX6 (Homo sapiens, UniProt O95475 114-200, L167I).
T4 sequence: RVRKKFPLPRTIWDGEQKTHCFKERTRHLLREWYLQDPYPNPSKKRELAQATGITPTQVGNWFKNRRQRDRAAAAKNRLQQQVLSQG

For assay [21], the target named is T5, SIX6 (Homo sapiens, UniProt O95475 114-200, L143V).
T5 sequence: T4 sequence with L30V, I54L

The target in assay [22] is T6, SIX6 (Homo sapiens, UniProt O95475 114-200, H141N).
T6 sequence: T4 sequence with H28N, I54L

The target in assay [23] is T7, SIX6 (Homo sapiens, UniProt O95475 114-200, T165P).
T7 sequence: T4 sequence with T52P, I54L

Assay [24] addresses T8, SIX6 (Homo sapiens, UniProt O95475 114-200, L167M).
T8 sequence: T4 sequence with I54M

Assay [25] addresses T9, SIX6 (Homo sapiens, UniProt O95475 114-200, L143M).
T9 sequence: T4 sequence with L30M, I54L

Assay [26] has as its target T10, SIX6 (Homo sapiens, UniProt O95475 114-200, L143I).
T10 sequence: T4 sequence with L30I, I54L

In assay [27] the target is T11, SIX6 (Homo sapiens, UniProt O95475 114-200, T165G).
T11 sequence: T4 sequence with T52G, I54L

Assay [28] addresses T12, SIX6 (Homo sapiens, UniProt O95475 114-200, T139Q).
T12 sequence: T4 sequence with T26Q, I54L

The target of assay [29] is T13, SIX6 (Homo sapiens, UniProt O95475 114-200, T165A).
T13 sequence: T4 sequence with T52A, I54L

For assay [30], the target named is T14, SIX6 (Homo sapiens, UniProt O95475 114-200, L167V).
T14 sequence: T4 sequence with I54V

The target in assay [31] is T15, SIX6 (Homo sapiens, UniProt O95475 114-200).
T15 sequence: T4 sequence with I54L

The target in assay [32] is T16, SIX6 (Homo sapiens, UniProt O95475 114-200, T165I).
T16 sequence: T4 sequence with T52I, I54L

Positions count from the first letter of the chain named.

Sequence of HOXB9 (Homo sapiens, UniProt P17482 171-250, T197M) (P17482 171-250 T197M): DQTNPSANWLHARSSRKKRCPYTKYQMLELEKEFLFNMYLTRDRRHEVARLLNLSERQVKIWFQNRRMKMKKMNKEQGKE
Sequence of HOXB9 (Homo sapiens, UniProt P17482 171-250) (P17482 171-250): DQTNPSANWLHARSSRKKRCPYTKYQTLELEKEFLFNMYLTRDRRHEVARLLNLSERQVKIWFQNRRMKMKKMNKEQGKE
Sequence of ALX3 (Homo sapiens, UniProt O95076 139-225, L168V) (O95076 139-225 L168V): as the sequence (O95076 139-225 N203S) above, with L30V, S65N counted along it
Sequence of ALX3 (Homo sapiens, UniProt O95076 139-225, L168Q) (O95076 139-225 L168Q): as the sequence (O95076 139-225 N203S) above, with L30Q, S65N counted along it
Sequence of PROP1 (Homo sapiens, UniProt O75360 56-141, R99H) (O75360 56-141 R99H): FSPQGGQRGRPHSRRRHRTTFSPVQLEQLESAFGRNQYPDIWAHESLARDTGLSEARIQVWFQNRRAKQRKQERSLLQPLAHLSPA
Sequence of MSX2 (Homo sapiens, UniProt P35548 130-214, R199I) (P35548 130-214 R199I): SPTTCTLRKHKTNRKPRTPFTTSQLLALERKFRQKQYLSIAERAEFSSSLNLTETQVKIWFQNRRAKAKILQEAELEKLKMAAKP
Sequence of HOXA7 (Homo sapiens, UniProt P31268 116-202, W177C) (P31268 116-202 W177C): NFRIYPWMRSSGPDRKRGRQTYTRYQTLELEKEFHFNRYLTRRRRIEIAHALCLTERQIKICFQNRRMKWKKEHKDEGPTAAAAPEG
Sequence of MSX2 (Homo sapiens, UniProt P35548 130-214, F161Y) (P35548 130-214 F161Y): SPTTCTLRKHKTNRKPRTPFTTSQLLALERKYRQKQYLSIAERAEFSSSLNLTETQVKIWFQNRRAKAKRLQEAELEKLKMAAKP
Sequence of ALX3 (Homo sapiens, UniProt O95076 139-225) (O95076 139-225): as the sequence (O95076 139-225 N203S) above, with S65N counted along it
Sequence of HOXA7 (Homo sapiens, UniProt P31268 116-202) (P31268 116-202): as the sequence (P31268 116-202 W177C) above, with C62W counted along it
Sequence of ALX3 (Homo sapiens, UniProt O95076 139-225, N203Q) (O95076 139-225 N203Q): as the sequence (O95076 139-225 N203S) above, with S65Q counted along it

In the case of GACCCAGC, the binding signal in [1] was 8.18 upbm affinity estimate (log intensity, higher = more binding, comparable within an allelic series); in assay [2], 8.5 upbm affinity estimate (log intensity, higher = more binding, comparable within an allelic series); in assay [3], 8.16 upbm affinity estimate (log intensity, higher = more binding, comparable within an allelic series); in [4], 8.12 upbm affinity estimate (log intensity, higher = more binding, comparable within an allelic series); in [5] it was 8.47 upbm affinity estimate (log intensity, higher = more binding, comparable within an allelic series); in [6], 7.75 upbm affinity estimate (log intensity, higher = more binding, comparable within an allelic series). Also, the binding signal in assay [7] was 7.56 upbm affinity estimate (log intensity, higher = more binding, comparable within an allelic series); in assay [8], 7.85 upbm affinity estimate (log intensity, higher = more binding, comparable within an allelic series); in assay [9], 8.49 upbm affinity estimate (log intensity, higher = more binding, comparable within an allelic series); in assay [10], 7.79 upbm affinity estimate (log intensity, higher = more binding, comparable within an allelic series); in [11], 7.8 upbm affinity estimate (log intensity, higher = more binding, comparable within an allelic series).
With CCCGGACG, the binding signal in [1] was 7.96 upbm affinity estimate (log intensity, higher = more binding, comparable within an allelic series); in [2] it was 8.39 upbm affinity estimate (log intensity, higher = more binding, comparable within an allelic series); in assay [3], 7.88 upbm affinity estimate (log intensity, higher = more binding, comparable within an allelic series); in assay [12], 8.42 upbm affinity estimate (log intensity, higher = more binding, comparable within an allelic series); in [4] it was 8.04 upbm affinity estimate (log intensity, higher = more binding, comparable within an allelic series); in assay [5], 8.49 upbm affinity estimate (log intensity, higher = more binding, comparable within an allelic series). Also, the binding signal in [13] was 9.41 upbm affinity estimate (log intensity, higher = more binding, comparable within an allelic series); in assay [14], 9.27 upbm affinity estimate (log intensity, higher = more binding, comparable within an allelic series); in assay [15] it was 6.37 upbm affinity estimate (log intensity, higher = more binding, comparable within an allelic series); in assay [16], 6.67 upbm affinity estimate (log intensity, higher = more binding, comparable within an allelic series); in [9], 8.54 upbm affinity estimate (log intensity, higher = more binding, comparable within an allelic series); in assay [17], 6.37 upbm affinity estimate (log intensity, higher = more binding, comparable within an allelic series). Moreover, the binding signal was 9.4 upbm affinity estimate (log intensity, higher = more binding, comparable within an allelic series) in assay [18] and 8.37 upbm affinity estimate (log intensity, higher = more binding, comparable within an allelic series) in assay [19].
As to GGCGGAAC, the binding signal in [1] was 8.14 upbm affinity estimate (log intensity, higher = more binding, comparable within an allelic series); in assay [20] it was 8.85 upbm affinity estimate (log intensity, higher = more binding, comparable within an allelic series); in assay [3], 8.22 upbm affinity estimate (log intensity, higher = more binding, comparable within an allelic series); in assay [21], 8.81 upbm affinity estimate (log intensity, higher = more binding, comparable within an allelic series); in [22], 8.78 upbm affinity estimate (log intensity, higher = more binding, comparable within an allelic series); in assay [23], 8.99 upbm affinity estimate (log intensity, higher = more binding, comparable within an allelic series). Also, the binding signal in assay [4] was 8.15 upbm affinity estimate (log intensity, higher = more binding, comparable within an allelic series); in [24], 8.81 upbm affinity estimate (log intensity, higher = more binding, comparable within an allelic series); in [25], 8.85 upbm affinity estimate (log intensity, higher = more binding, comparable within an allelic series); in assay [26], 8.84 upbm affinity estimate (log intensity, higher = more binding, comparable within an allelic series); in assay [27] it was 8.85 upbm affinity estimate (log intensity, higher = more binding, comparable within an allelic series); in [28], 8.82 upbm affinity estimate (log intensity, higher = more binding, comparable within an allelic series). Also, the binding signal was 8.85 upbm affinity estimate (log intensity, higher = more binding, comparable within an allelic series) in assay [29]; 8.86 upbm affinity estimate (log intensity, higher = more binding, comparable within an allelic series) in assay [30]; 8.77 upbm affinity estimate (log intensity, higher = more binding, comparable within an allelic series) in [31]; 8.82 upbm affinity estimate (log intensity, higher = more binding, comparable within an allelic series) in [32].

These data come from article PMC11006913.
